We go through 8 compounds from PubChem BioAssay (NCATS).

“And” between values parts separate entries of the source, which are not always exact repeats. Equal entries are not always repeated. Inconclusive results are not listed. A structure can be active in one record and inactive in another. The source made the active and inactive calls. Unless noted, calls come from the whole dose curve; as a rule, active = well fitted curve in either direction with a large enough effect (not every such curve was filed as active); inconclusive = small, poorly fitted or top-dose-only effect, or another doubt; inactive = flat fitted curve, though single readings scatter.

A short description of assay [1]: AP1 Signaling Pathway (AID 357). Note: % is set by controls: 0 for no effect and ±100 for the full control effect. Conditions: ME-180 AP-1-bla reporter, EGF-induced, beta-lactamase ratio, 5 h. In a few lines:
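ME-180 cells with beta-lactamase reporter under AP-1 response element, stimulated with EC50 EGF; compounds tested in titration series, 5 h at 37 °C. CCF4 substrate added 2.5 h at room temperature; 460/530 nm emission ratio gave %activity and AC50.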

Assay [2] concerns the target Cytochrome P450 1A2 (Homo sapiens) (UniProt P05177). Kind of assay: p450-cyp1a2 (AID 410; calls by dose curve; note: potency is the fitted concentration of half-maximal effect;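 for activity change, negative = inhibition: -100% = full effect of reference inhibitor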). To be noted: recombinant CYP1A2, luciferin-ME demethylation, luminescence; series mostly up to 25.6 µM. The essentials: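 20nM CYP1A2 with 100uM Luciferin-ME (at Km) in 100mM KPO4; compound preincubated 10 min, NADPH regeneration added, 60 min at room temperature. Luciferin quantified by luminescence after detection reagent; normalized to 57 uM furafylline.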

Assay [3] can be described thus: NFAT Signaling Pathway (AID 444).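 Note: carbachol stimulus at about its EC50 of 1 µM final; % is set by controls: 0 for no effect and ±100 for the full control effect.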 Conditions: Jurkat NFAT-bla M1, carbachol, beta-lactamase ratio, 5 h. The essentials: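 Read-out: CCF4 FRET ratio (460 nm/530 nm) after 1 h RT dye loading, used for %activity and AC50 from titration series. Cells: Jurkat NFAT-β-lactamase/M1 line, treated with compound plus 1 uM carbachol for 5 h, 37 °C.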
The nature of assay [4]: Stat Signaling Pathway (AID 446).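 Note: ME-180 cervical cancer cells given 40 pM IL-6 alongside compound; SIE-controlled beta-lactamase reporter measured as 460/530 nm FRET emission ratio; % is set by controls: 0 for no effect and ±100 for the full control effect.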 Conditions: ME-180 SIE beta-lactamase reporter, IL-6 stimulated, 5 h. The essentials: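 Screening format detects activators and inhibitors alike: ME-180 SIE-bla cells stimulated at 40 pM IL-6 for 5 hrs with compound, then dual-emission beta-lactamase read at 405 nm excitation.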
Assay [5] addresses Mitogen-activated protein kinase 10 (Mus musculus) (UniProt Q61831). Kind of assay: JNK3 AlphaScreen Assay (AID 530).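 Note: kinase came from lysate of stimulated human HepG2 cells; signal reports phosphorylation of biotinylated GST-cJun 1-79 at Ser73 with 10 µM ATP; % is set by controls: 0 for no effect and ±100 for the full control effect.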 Conditions: JNK3 lysate, c-Jun phosphorylation; series mostly up to 57.1 µM. In a few lines:
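Compound titrations were preincubated 15 minutes at room temperature with substrate, antibody and pre-activated JNK3-containing HepG2 lysate. Reactions were started with 10 uM ATP and stopped with EDTA-containing bead buffer for AlphaScreen detection.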
(In general: In Alpha technology, singlet oxygen from a donor bead excites a nearby acceptor bead.)

In assay [6] the target is Glucocorticoid receptor (Homo sapiens) (UniProt P04150). The assay can be described thus: GR-GFP Redistribution (AID 450;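 active = compounds whose dose series gives a full or clear partial fitted curve of increased nuclear translocation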; note: potency is the fitted concentration of half-maximal effect). To be noted: U2OS GR-GFP nuclear translocation, laser cytometry, 2 h.
Glucocorticoid receptor (Homo sapiens), sequence (P04150 whole entry, looked up): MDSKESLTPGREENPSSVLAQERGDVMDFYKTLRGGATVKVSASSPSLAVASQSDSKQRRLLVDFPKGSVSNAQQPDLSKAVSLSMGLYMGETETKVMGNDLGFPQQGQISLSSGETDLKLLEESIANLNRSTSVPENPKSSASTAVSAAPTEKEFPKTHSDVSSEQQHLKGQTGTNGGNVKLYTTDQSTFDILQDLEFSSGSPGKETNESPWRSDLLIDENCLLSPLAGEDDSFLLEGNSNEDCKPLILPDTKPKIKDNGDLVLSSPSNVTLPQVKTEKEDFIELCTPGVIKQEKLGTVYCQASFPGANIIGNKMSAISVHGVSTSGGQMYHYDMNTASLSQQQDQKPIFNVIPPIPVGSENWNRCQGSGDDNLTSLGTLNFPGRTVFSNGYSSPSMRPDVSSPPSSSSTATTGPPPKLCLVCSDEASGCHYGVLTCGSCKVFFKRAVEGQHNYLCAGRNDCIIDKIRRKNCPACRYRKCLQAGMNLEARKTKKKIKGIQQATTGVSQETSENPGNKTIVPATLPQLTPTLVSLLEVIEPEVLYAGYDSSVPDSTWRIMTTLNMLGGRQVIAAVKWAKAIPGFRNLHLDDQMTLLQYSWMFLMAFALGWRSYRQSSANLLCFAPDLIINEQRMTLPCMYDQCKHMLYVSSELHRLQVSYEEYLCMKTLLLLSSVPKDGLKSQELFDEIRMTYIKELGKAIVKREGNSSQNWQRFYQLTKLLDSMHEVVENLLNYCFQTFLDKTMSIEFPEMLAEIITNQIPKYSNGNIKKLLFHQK
Assay [7] has the same target. The assay can be described thus: GR-EFC Redistribution (AID 451; calls by dose curve; note: potency is the fitted concentration of half-maximal effect). To be noted: CHO-K1 GR-EFC translocation, beta-gal luminescence, 2 h. The essentials:
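Translocation of GR-ED fusion to nuclear EA restores b-gal, read by luminescence after 1 h room-temperature detection. Engineered CHO-K1 biosensor cells, 1,000/well, exposed 2 h at 37 C to titrations up to 46 uM final.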

Cytochrome P450 1A2 (Homo sapiens), sequence (P05177 whole entry, looked up): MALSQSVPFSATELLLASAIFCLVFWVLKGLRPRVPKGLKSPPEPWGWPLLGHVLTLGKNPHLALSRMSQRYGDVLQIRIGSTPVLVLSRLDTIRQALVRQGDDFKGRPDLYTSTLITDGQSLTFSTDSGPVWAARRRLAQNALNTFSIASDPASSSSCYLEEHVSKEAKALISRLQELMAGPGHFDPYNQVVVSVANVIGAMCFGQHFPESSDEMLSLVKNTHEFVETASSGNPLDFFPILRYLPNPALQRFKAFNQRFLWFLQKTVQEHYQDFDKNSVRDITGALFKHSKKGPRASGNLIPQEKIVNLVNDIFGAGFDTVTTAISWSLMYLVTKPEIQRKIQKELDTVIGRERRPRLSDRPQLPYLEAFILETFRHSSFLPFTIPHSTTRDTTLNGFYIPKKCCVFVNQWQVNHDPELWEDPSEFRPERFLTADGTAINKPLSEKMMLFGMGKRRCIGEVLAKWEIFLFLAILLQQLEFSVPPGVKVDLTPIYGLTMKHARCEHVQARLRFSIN

Turning to `c1ccc2c(CC3=NCCN3)cccc2c1`, the activity change, negative = inhibition is 14% (inactive) and 7.7% (inactive) in assay [1] (at 17.2 µM (top of the series)); -19.1% (inactive) in assay [3] (at 17.2 µM (top of the series)). In addition, the Potency entry in assay [2] and in assay [5] was “inactive” in each case. For the same compound, the activity, negative = inhibition in assay [4] (at 17.2 µM (top of the series)) was 6.58% (inactive) and 9.6% (inactive).

For the compound `C[C@]12CC[C@@H]3c4ccc(O)cc4CC[C@H]3[C@@H]1CCC2=O`, the activity change, negative = inhibition is -1.97% (inactive) in assay [1] (at 17.2 µM (top of the series)) and -19.8% (inactive) in assay [3] (at 17.2 µM (top of the series)). Moreover, the activity, negative = inhibition in assay [4] (at 17.2 µM (top of the series)) is -23.3% (inactive).

Regarding `OCCN1CCN(CCCN2c3ccccc3Sc3ccc(Cl)cc32)CC1`, the activity change, negative = inhibition in assay [1] (at 17.2 µM (top of the series)) is 25.4% (inactive) and 10.4% (inactive); in assay [1] (at 38 µM (top of the series)), 7.4% (inactive). For the same compound, the activity, negative = inhibition was -2.44% (inactive) and -12% (inactive) in assay [4] (at 17.2 µM (top of the series)); -28.9% (inactive) in assay [4] (at 38 µM (top of the series)). Further, the Potency was > 20.6 µM (inactive) in assay [6]; > 46 µM (inactive) and > 20.6 µM (inactive) in assay [7]. Moreover, the Potency entry in assay [5] was “inactive”.

Turning to `CC1(C)OC(=O)NC1=O`, the activity change, negative = inhibition was 5.67% (inactive) in assay [1] (at 17.2 µM (top of the series)) and -1.86% (inactive) in assay [3] (at 17.2 µM (top of the series)). Further, the Potency result in assay [2] and in assay [5] was “inactive” throughout. Further, the activity, negative = inhibition in assay [4] (at 17.2 µM (top of the series)) is 1.25% (inactive). For the same compound, the Potency in assay [6] and in assay [7] was > 20.6 µM (inactive) each time.

For the compound `CCCn1cnc2c1c(=O)n(CCCCC(C)=O)c(=O)n2C`, the values for the activity change, negative = inhibition in assay [1] (at 38 µM (top of the series)) and in assay [3] (at 38 µM (top of the series)) were -2.42% (inactive) and 9.62% (inactive), respectively. The Potency in assay [2] is 12.6 µM (active); in assay [6], > 46 µM (inactive); in assay [7], > 46 µM (inactive). The activity, negative = inhibition in assay [4] (at 38 µM (top of the series)) was 10.7% (inactive). The Potency result in assay [5] was “inactive”.

Turning to `CCN(CC)CCNC(=O)c1cc(Cl)c(N)cc1OC`, the activity change, negative = inhibition in assay [1] (at 17.2 µM (top of the series)) was 0.248% (inactive) and 1.7% (inactive); in assay [1] (at 38 µM (top of the series)), 17% (inactive); in assay [3] (at 17.2 µM (top of the series)), -0.325% (inactive) and -6.2% (inactive); in assay [3] (at 38 µM (top of the series)), 4.1% (inactive). The Potency in assay [2] is 15.8 µM (active). In addition, the activity, negative = inhibition is 16.4% (inactive) and -2.07% (inactive) in assay [4] (at 17.2 µM (top of the series)); -26.6% (inactive) in assay [4] (at 38 µM (top of the series)). Besides, the Potency result in assay [5] was “inactive”.

Turning to `NC(N)=NCCC[C@H](N)C(=O)O`, the activity change, negative = inhibition in assay [1] (at 38 µM (top of the series)) was -0.498% (inactive); in assay [3] (at 38 µM (top of the series)), -0.248% (inactive). Further, the Potency result in assay [2] was “inactive and 31.6 µM (active)”; in assay [6] it was > 46 µM (inactive); in assay [7], > 46 µM (inactive). Further, the Potency result in assay [5] was “inactive”.

`COc1ccc(Cl)cc1C(=O)NCCc1ccc(S(=O)(=O)NC(=O)NC2CCCCC2)cc1`: the activity change, negative = inhibition in assay [1] (at 17.2 µM (top of the series)) was -12.3% (inactive) and -19.5% (inactive); in assay [1] (at 38 µM (top of the series)) it was -26.7% (inactive); in assay [3] (at 17.2 µM (top of the series)), -3.12% (inactive) and -29.5% (inactive); in assay [3] (at 38 µM (top of the series)) it was 0.0491% (inactive). Moreover, the Potency entry in assay [2] and in assay [5] was “inactive” in each case. Further, the activity, negative = inhibition in assay [4] (at 17.2 µM (top of the series)) is -3.96% (inactive) and -3.07% (inactive); in assay [4] (at 38 µM (top of the series)), 4.48% (inactive).
